Measurements from PubChem BioAssay AID651717 (Broad Institute, 2012).
In all, about 1,200 compounds went through this assay and about 950 (79%) were called active. So high a share suggests a set chosen from earlier hits. The list is a sample of the results. Results with a measured potency or affinity are listed apart. Unmarked numbers belong to inactive results.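 The calls were made as follows: active = signal rises and fitted curve reaches 40% activity at or below the top valid tested dose, in every replicate test; inconclusive = replicate tests give mixed calls; inactive = the rest, including activity in the opposite direction.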

Assay: compounds raising Bmi1 reporter signal – mouse embryonic stem cells, luciferase, cherry-pick, esBAF inhibitor project, dose response (AID 651717);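 also: luciferase knocked into Bmi1 locus with EF-1a renilla as cell number control; rising ratio signals esBAF inhibition which derepresses Bmi1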
Conditions: mESC Bmi1-luciferase reporter, firefly/renilla ratio, 24 h, active compounds read high; at 35 µM unless noted

SMILES | max activity
Cc1ccc(CNC(=O)c2cccc3c2C(=O)c2ccc(N4CCC(C)CC4)cc2S3(=O)=O)cc1 | -5.88% [at 0.5 µM]
O=C(NCc1cccs1)Nc1cccc(Cl)c1 | -20.3%
C[C@@H]1CN([C@@H](C)CO)C(=O)c2cccc(NC(=O)Nc3ccc4c(c3)OCO4)c2O[C@H]1CN(C)Cc1ccc(Cl)c(Cl)c1 | -35% [at 18 µM]
C/C(=N\NC(=O)c1ccc(Cn2cc(Br)cn2)o1)c1ccc(NC(=O)c2ccoc2C)cc1 | 18.3% [at 16 µM]
Cc1cccc(-c2nnc(-c3cccc(NC(=O)Cc4cccs4)c3)o2)c1 | 34.9%
Cc1ccc(S(=O)(=O)Nc2cccc(-c3ccc(N4CCCCCC4)nn3)c2)cc1 | 29.4% [at 4.2 µM]
Cc1ccc(S(=O)(=O)Nc2cccc(-c3ccc(N4CCCCCC4)nn3)c2)c(C)c1 | 27.4% [at 4.2 µM]
C[C@@H]1CN([C@@H](C)CO)S(=O)(=O)c2ccc(-c3ccc(F)cc3)cc2O[C@H]1CN(C)C(=O)C1CC1 | -26.9%
C[C@H]1CCCCO[C@H](CN(C)C(=O)Nc2ccc(F)cc2)[C@@H](C)CN([C@@H](C)CO)C(=O)c2cc(NC(=O)Nc3ccc4c(c3)OCO4)ccc2O1 | -13.8% [at 8 µM]
C[C@@H]1CCCCO[C@@H](CN(C)Cc2ccncc2)[C@@H](C)CN([C@@H](C)CO)C(=O)c2cc(NC(=O)Nc3ccc4c(c3)OCO4)ccc2O1 | 11%
C[C@H]1CCCCO[C@@H](CN(C)Cc2ccncc2)[C@@H](C)CN([C@@H](C)CO)C(=O)c2cc(NC(=O)Nc3ccc4c(c3)OCO4)ccc2O1 | -19.5%
C[C@H](CO)N1C[C@H](C)[C@H](CN(C)Cc2ccncc2)OCCCC[C@H](C)Oc2ccc(NC(=O)Nc3ccc4c(c3)OCO4)cc2C1=O | -10.9%
C[C@H](CO)N1C[C@H](C)[C@@H](CN(C)Cc2ccc(-c3ccccc3)cc2)Oc2c(NC(=O)Nc3ccc4c(c3)OCO4)cccc2C1=O | -20.6%
O=C(CNc1ccc(Br)cc1)c1ccc(Br)s1 | 12.9% [at 4.2 µM]
CCc1c(C(=O)Nc2ccc(C)c(C)c2)[nH]c(C)c1C(C)=O | 13.1% [at 4.2 µM]
COc1ccc2oc(C(=O)OCC(=O)Nc3ccc(C)c(S(=O)(=O)N4CCOCC4)c3)c(C)c2c1 | 34.7%
C[C@H](CO)N1C[C@H](C)[C@@H](CN(C)C(=O)Nc2ccc(F)cc2)OCCCC[C@H](C)Oc2ccc(NC(=O)Nc3ccc4c(c3)OCO4)cc2C1=O | 15.2% [at 8 µM]
